Results as given in PubChem BioAssay AID739 (SRMLSC, 2007).
The whole screen tested about 98,000 compounds, of which about 880 (0.9%) were called active. The sample holds actives, similar compounds and a random draw of the others, so the mix is not that of the screen. Unmarked numbers belong to inactive results. Cut-off read from the data, not from the text of the source: active = inhibition above about 30%; inactive = the rest.

Assay: phenotypic screen on post-Golgi transport, primary screen (AID 739);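 note: yeast cells grown in 1536-well plates; yeast grown about 18 h at 30C before absorbance read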
Conditions: post-Golgi transport phenotypic cell assay; at 10 µM; stronger effect = higher value

Compared with `CN1CCN(c2ccc(NC(=O)COc3ccc(Cl)cc3Cl)cc2)CC1`, `Cc1ccccc1OCC(=O)Nc1ccc(N2CCN(C(=O)C(C)C)CC2)c(Cl)c1` is lower in inhibition: 0.47% for the first, -4.22% for the second.

Compared with `CCCOc1cc(C)c(S(=O)(=O)n2nnc3ccccc32)cc1C`, `CCOc1ccccc1NC(=O)Nc1cc(OC)ccc1OC` is higher in inhibition: 0.66% for the first, 1.32% for the second.

Compared with `Cn1cc(S(=O)(=O)N2CCN(c3ccc(F)cc3)CC2)c(=O)n(C)c1=O`, `Cn1cc(S(=O)(=O)N2CCC(Cc3ccccc3)CC2)c(=O)n(C)c1=O` is higher in inhibition: -6.58% for the first, 7.01% for the second.

Compared with `CCN1CCN(C(=O)c2cc3cc4ccc(OC)cc4nc3s2)CC1`, `Cc1cccc(C(=O)N2CCCN(C(=O)c3cccc(C)c3)CC2)c1` is higher in inhibition: 1.48% for the first, 17.7% for the second.

Compared with `O=C(COc1ccccc1F)NC1CC1`, `O=C(NC1CCN(Cc2ccccc2)CC1)c1ccccc1F` is lower in inhibition: 15.2% for the first, 1.69% for the second.

Going from `CCC1(C)Cc2c(sc3nc(SC)nc(N)c23)CO1` (configuration not stated) to `CC1(C)Cc2c(sc3nc(SCC(=O)NCc4ccccc4)n(-c4ccccc4)c(=O)c23)CS1`, the inhibition rises from -2.83% to 8.61%.

First: COC(=O)c1ccc(Cc2ccccc2)o1
Second: CC(CCc1ccccc1)NC(=O)c1ccc(Br)o1 (configuration not stated)
The inhibition of the first is higher: 8.24% for the first, 2.83% for the second.

Going from `C=C(C)COc1ccc(-c2n[nH]c(C)c2-c2ccccc2OC)c(O)c1` to `COc1cccc(NC(=O)Cc2ccc(C)cc2)c1`, the inhibition rises from -7.36% to 24.4%.

Going from `O=C(Nc1ccc(Cl)cc1)c1cc2nc(C3CC3)cc(C(F)(F)F)n2n1` to `C=CCCC(=O)Nc1nc(C)c(-c2csc(Nc3ccc(Cl)cc3)n2)s1`, the inhibition rises from 12% to 12.8%.

Going from `CC12c3ccccc3C(c3ccccc31)C1C(=O)N(Cc3cccnc3)C(=O)C12` (configuration not stated) to `O=C1c2ccccc2C(=O)N1CCC(c1ccccc1)c1ccco1` (configuration not stated), the inhibition falls from 2.75% to -1.67%.

Compared with `CC(C)Cc1oc(C(=O)O)cc1CN`, `CCc1c(C)sc(NC(=O)c2ccc(Br)o2)c1C(=O)OC` is higher in inhibition: -3.35% for the first, 2.81% for the second.

Compared with `COC(=O)C1CCN(CC(N)=O)CC1`, `CCOC(=O)N1CCC(Nc2c(NCCCN3CCN(CC)CC3)c(=O)c2=O)CC1` is lower in inhibition: 0% for the first, -3.44% for the second.

Going from `COc1cccc(OCC(O)CN2CCN(CCO)CC2)c1` (configuration not stated) to `OC(COc1cccc(OCC(O)CN2CCCC2)c1)CN1CCCC1` (configuration not stated), the inhibition falls from 3.01% to -2.18%.

First: OC(COc1cccc2ccccc12)CN1CCN(c2ccccn2)CC1 (configuration not stated)
Second: Cc1cc(C(=O)Nc2ccccc2N2CCOCC2)c2ccccc2n1
The inhibition of the first is higher: 3.42% for the first, -2.05% for the second.

First: Fc1ccc(-n2c(Cc3ccccc3)nnc2SCc2nc(-c3ccc(Cl)cc3)no2)cc1
Second: COc1ccc(CC(=O)Nc2ccc(-c3nnc(-c4ccc(C)cc4)o3)cc2)cc1
The inhibition of the first is lower: -6.61% for the first, 5.17% for the second.

First: Cc1nn(C)c(Oc2ccc(Cl)cc2)c1C=O
Second: CC(C)NC(=O)C(=O)NCCN1CCN(S(=O)(=O)c2ccc(Cl)cc2)CC1
The inhibition of the first is lower: -3.55% for the first, 1.12% for the second.

Compared with `Cc1nc(Cl)c2oc3ccccc3c2n1`, `Cc1nonc1NC(=O)c1ccccc1Br` is lower in inhibition: 12.3% for the first, -12.3% for the second.

Going from `CCC(=O)c1ccc(OCC(O)CN2CC(C)OC(C)C2)cc1` (configuration not stated) to `CCCCOc1ccc(C(=O)NCc2ccncc2)cc1`, the inhibition rises from 2.21% to 2.23%.

Compared with `Cc1cc(C)cc(OCC(=O)Nc2nc3ccc([N+](=O)[O-])cc3s2)c1`, `COc1cc(OC)c(/C=N/NC(=O)c2ccc([N+](=O)[O-])cc2)cc1Br` is lower in inhibition: -4.35% for the first, -4.41% for the second.

Compared with `COC(=O)C(NC(=O)c1ccc(OC)cc1)(Nc1ncc(S(=O)(=O)c2ccc([N+](=O)[O-])cc2)s1)C(F)(F)F` (configuration not stated), `CCCc1ccc(-c2c(C)sc(NC(=O)c3ccnn3C)c2C#N)cc1` is lower in inhibition: 6.99% for the first, -9.37% for the second.

Compared with `COC(=O)C1C(=O)NCC1c1ccc(C)cc1` (configuration not stated), `Cc1ccc(C(=O)NNC(=O)OC(C)(C)C)c(Cl)c1` is higher in inhibition: -3.77% for the first, -3.13% for the second.

Going from `CCCCN=C1N/C(=C\c2ccco2)C(=O)N1c1ccccc1` to `O=C(Nc1cccc(Cl)c1)Nc1nnc(-c2ccccc2)o1`, the inhibition falls from 1.56% to -5.96%.

First: CCCCCCC(=O)Nc1nc(C)c(-c2csc(Nc3cc(Cl)ccc3OC)n2)s1
Second: COc1cc(OC)c(NC(=O)c2ccc(Br)o2)cc1Cl
The inhibition of the first is lower: -2.77% for the first, 6.31% for the second.

Going from `O=C(CNC(=O)c1ccc(Cl)cc1Cl)NCC(=O)Nc1ccccc1N1CCOCC1` to `CCCC(=O)Nc1ccc(Cl)c(NC(=O)c2ccc(Br)o2)c1`, the inhibition rises from -6.67% to 0.4%.

Work on `CS(=O)(=O)N1CCN(c2ccc(C(=O)NC3C4CC5CC(C4)CC3C5)cc2[N+](=O)[O-])CC1` (configuration not stated) yielded an inhibition of -5.58%.

In the case of `Cc1ccc(NC(=O)COc2ccc(-n3ccnc3)cc2)cc1Cl`, the inhibition is reported as 48.8% (active).
For `CC(C)c1ccc(NS(=O)(=O)c2cn(C)c(=O)n(C)c2=O)cc1`, the inhibition was 76% (active).
With `O=C(COc1ccc(Br)cc1F)NC1CCN(Cc2ccccc2)CC1` the inhibition was 95.3% (active).
With `CCOc1ccccc1Oc1cn[nH]c1-c1ccc(OC)cc1O` the inhibition was 80.9% (active).
In the case of `Cc1ccc(OCC(O)CN2CCN(CC(O)COc3ccc(C)cc3Cl)CC2)c(Cl)c1` (configuration not stated), the inhibition is reported as 67.9% (active).
For `O=C(c1ccc(Cl)cc1)c1ccc(OCC(O)CN2CCCCC2)cc1` (configuration not stated), the inhibition was 35.1% (active).
For `COc1ccc(NC(=O)/C(Cl)=C(/Cl)S(=O)Cc2ccc(C)cc2)cn1` (configuration not stated), the inhibition was 107% (active).
In the case of `O=C(NC(Nc1nc2ccc([N+](=O)[O-])cc2s1)(C(F)(F)F)C(F)(F)F)c1ccccc1`, the inhibition is reported as 102% (active).
With `CC(CNC(=O)c1ccc(Br)o1)NC(=O)c1ccc(Br)o1` (configuration not stated) the inhibition was 36.5% (active).
With `CCCCC(=O)Nc1nc(C)c(-c2csc(Nc3ccc(Cl)cc3)n2)s1` the inhibition was 32.9% (active).
In the case of `COc1c(C)cccc1C(=O)Nc1cc(Cl)ccc1N1CCOCC1`, the inhibition is reported as 64.3% (active).
In the case of `O=C(Nc1nnc(-c2ccc(Cl)cc2)o1)c1ccccc1Br`, the inhibition is reported as 78.2% (active).
In the case of `CCN1CCN(c2c(Cl)cccc2NC(=O)c2ccc(Br)o2)CC1`, the inhibition is reported as 30.4% (active).
